The record followed here is ChEMBL document CHEMBL1201862, “PubChem BioAssay data set” (2004).

The campaign covered roughly 15,000 sequences. About 620 (4.1%) were called active. Rule as the data show it: active = GI50 up to about 1.1 µM and inactive = higher. These entries were drawn from the full list. Measured potencies and affinities stand elsewhere.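 Exposure lasted 48 hours, with cells grown in 96-well plates and compounds tested at five concentrations. At the GI50, growth is halved.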

The subject of the experiment is M19-MEL. The experiment in a line: NCI tumour cell line growth inhibition, 48 h.
As for “[Bis(aminomethyl)ethylmethylsilane]tetrachloroplatinum(IV), CHEMBL2146192”, the GI50 is 1520 nM. Under “mu-(1,7-nanodiamine-N,N')bis-(cis-aminedichloroplatimum (II)), CHEMBL2146215” stands 1360 nM; under “[Bis(aminomethyl)pentamethylenesilane]dichloropaltinum(II), CHEMBL2146202”, 5380 nM. Substance “[Bis(aminomethyl)tetramethylenesilane]dichloropaltinum(II), CHEMBL2146205” yielded a GI50 of 19300 nM. Under “[Bis(aminomethyl)tetramethylenesilane]tetrachloropaltinum(IV), CHEMBL2146189” stands 2830 nM; under “[Bis(aminomethyl)dimethylsilane]dichloroplatinum (II), CHEMBL2146201”, 15200 nM. Under “cis-Bis[[(trimethylsilyl)methyl]amino]tetrachloroplatinum(IV), CHEMBL2146191” stands 3370 nM. “[Bis(aminomethyl)diethylsilane]tetrachloroplatinum(IV), CHEMBL2146203”: the GI50 was determined as 2030 nM. With “[Bis(aminomethyl)pentamethylenesilane]tetrachloropaltinum(IV), CHEMBL2146204” the figure was 2240 nM; with “[Bis(aminomethyl)dimethylsilane]tetrachloroplatinum(IV), CHEMBL2146190”, 3120 nM.
